Calls of active or inactive are those of the source. Unless noted, no rule for the calls is given here.
Key:
[1] = anti-His antibody binders, primary screen, artefact control for SMM control protein annotation, biochemical, small-molecule microarray, 635 nm fluorescence (AID 1128); conditions: anti-His Alexa647 antibody binding, higher = more signal;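 also: score merges feature fluorescence with signal-to-noise for each printed compound spot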
[2] = system: Human papillomavirus type 1a E7 protein (residues 1-88); assay: HPV1a E7 small-molecule binders, primary screen, biochemical, small-molecule microarray, residues 1-88, 635 nm (AID 1129); conditions: small-molecule microarray binding, fluorescence 635 nm; higher = more signal
[3] = molecular target: Focal adhesion kinase 1 (Homo sapiens) (UniProt Q05397); assay: small-molecule microarray binders of FAK, primary screen, biochemical, 635/667 nm fluorescence, BSA, DTT (AID 1130); conditions: PTK2 binding, 635 nm fluorescence, higher = more signal;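 also: composite of spot emission at 667 nm and signal to noise over triplicate slides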
[4] = system: Fibrinogen (Alexa647-labelled); assay: fibrinogen binders on compound microarrays, profiling panel, artefact control for SMM control-protein annotation, biochemical, small-molecule microarray, 635/667 nm fluorescence (AID 1131); conditions: fibrinogen-A647 binding fluorescence, higher = more signal;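 also: z-score merges 667 nm fluorescence with per-spot signal-to-noise over triplicate slides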
[5] = molecular target: Follistatin (Homo sapiens) (UniProt P19883); assay: follistatin binders on small-molecule microarrays, primary screen, biochemical, small-molecule microarray, 635/667 nm fluorescence (AID 1132); conditions: FST binding, 635 nm fluorescence, higher = more signal
[6] = molecular target: Fibroblast growth factor 2 (Homo sapiens) (UniProt P09038); assay: FGF2 binders on small-molecule microarrays, primary screen, biochemical, small-molecule microarray, 635/667 nm fluorescence (AID 1133); conditions: small-molecule microarray binding, FGF2, fluorescence 635/667; higher = more signal
[7] = mitochondrial membrane potential change in A549 cells, profiling panel, cell-based, JC-1 fluorescence, basal, 24 h, 100 nL (AID 1138); conditions: higher = more signal;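 also: A549 lung adenocarcinoma cells under basal conditions with no added stimulus; test concentration not given here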
Lefty1 = Lefty1 binders on small-molecule microarrays, primary screen, biochemical, small-molecule microarray, 635/667 nm fluorescence (AID 1139); conditions: small-molecule microarray binding, fluorescence 635/667; higher = more signal
[8] = system: wheat germ agglutinin (Triticum aestivum), Alexa647-labelled; assay: wheat germ agglutinin binders on compound microarrays, profiling panel, artefact control for SMM control-protein annotation, biochemical, small-molecule microarray, 635/667 nm fluorescence (AID 1140); conditions: WGA-A647 binding, 635 nm fluorescence, higher = more signal;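 also: score merges 667 nm feature emission with signal to noise over triplicate slides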
[9] = molecular target: Luciferin 4-monooxygenase (Photinus pyralis) (UniProt P08659); assay: firefly luciferase enzyme inhibitors, primary screen, biochemical, luminescence, purified enzyme, 2006 set (AID 1141); conditions: SteadyGlo luminescence, 30 min, higher = more signal, called active from +8 up or from −8 down;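 also: cell-free assay with purified firefly luciferase at 100 ng per well in PBS; test concentration not given here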
[10] = system: Wnt5a (protein binding on small-molecule microarray); assay: Wnt5a binders on small-molecule microarray, primary screen, biophysical, 635/667 nm fluorescence (AID 1142); conditions: 635 nm fluorescence, higher = more signal;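 also: fluorescence read at 667 nm with signal to noise per printed feature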
[11] = cell viability in Huh7 cells, primary screen, cytotoxicity control for HCV replication inhibitor project, CellTiter-Glo luminescence, basal, 48 h (AID 1143); conditions: Huh7 HCV replicon, higher = more signal, called active from +8 up or from −8 down;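 also: Huh7 hepatoma cells carrying a hepatitis C replication reporter with no stimulus; test concentration not given here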
[12] = P. aeruginosa biofilm formation inhibitors, primary screen, PAO1 strain, BacTiter-Glo luminescence, LB-PBS (AID 1144); conditions: 12 h, higher = more signal
[13] = CREB reporter modulators without forskolin, primary screen, cell-based, PC12, CRE-LacZ reporter, unstimulated (AID 1145); conditions: no forskolin, luminescence, 4.5 h, higher = more signal, called active from +8 up or from −8 down
[14] = CREB reporter modulators under forskolin, primary screen, cell-based, PC12, CRE-LacZ reporter, forskolin-stimulated (AID 1146); conditions: luminescence, 4.5 h, higher = more signal, called active from +8 up or from −8 down;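 also: PC12 cells with 6xCRE LacZ reporter stimulated by forskolin 10 µM; beta-galactosidase reporter signal reflecting CREB driven transcription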
[15] = molecular target: Streptavidin (Streptomyces avidinii) (UniProt P22629); assay: streptavidin binders on small-molecule microarray, primary screen, artefact control for SMM compound annotation, biophysical, 635/667 nm fluorescence (AID 1147); conditions: streptavidin binding, higher = more signal;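 also: signal reflects streptavidin binding to arrayed compounds as a control protein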
[16] = small-molecule binders of probe aInhba, primary screen, biochemical, small-molecule microarray, 635/667 nm fluorescence (AID 1148); conditions: higher = more signal;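 also: score merges 667nm spot fluorescence with signal-to-noise for antibody binding to printed compounds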
Torsin-1A (Homo sapiens) [17] = molecular target: Torsin-1A (Homo sapiens) (UniProt O14656); assay: torsin A binders from cell lysate, primary screen, small-molecule microarray, wild-type, 635/667 nm (AID 1149); conditions: COS7 hTOR1A-WT lysate, 635 nm fluorescence, higher = more signal
Torsin-1A (Homo sapiens) [18] = molecular target: Torsin-1A (Homo sapiens) (UniProt O14656); assay: small-molecule binders of mutant TOR1A in lysate, primary screen, cell lysate, small-molecule microarray, COS7 lysate, 635/667 nm fluorescence (AID 1150); conditions: COS7 hTOR1A mutant lysate, 635 nm fluorescence, higher = more signal;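 also: score pools 667 nm emission and signal to noise measuring lysate protein binding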
[19] = system: Sonic hedgehog protein (Shh); assay: small-molecule binders of Shh protein, primary screen, biochemical, small-molecule microarray, 635/667 nm fluorescence (AID 1151); conditions: small-molecule microarray binding, 635 nm fluorescence; higher = more signal;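 also: Shh protein binding to compounds spotted on small-molecule microarray slides; score combines spot fluorescence intensity with signal-to-noise across triplicate slides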

Sequence of Focal adhesion kinase 1 (Homo sapiens) (Q05397 whole entry, looked up): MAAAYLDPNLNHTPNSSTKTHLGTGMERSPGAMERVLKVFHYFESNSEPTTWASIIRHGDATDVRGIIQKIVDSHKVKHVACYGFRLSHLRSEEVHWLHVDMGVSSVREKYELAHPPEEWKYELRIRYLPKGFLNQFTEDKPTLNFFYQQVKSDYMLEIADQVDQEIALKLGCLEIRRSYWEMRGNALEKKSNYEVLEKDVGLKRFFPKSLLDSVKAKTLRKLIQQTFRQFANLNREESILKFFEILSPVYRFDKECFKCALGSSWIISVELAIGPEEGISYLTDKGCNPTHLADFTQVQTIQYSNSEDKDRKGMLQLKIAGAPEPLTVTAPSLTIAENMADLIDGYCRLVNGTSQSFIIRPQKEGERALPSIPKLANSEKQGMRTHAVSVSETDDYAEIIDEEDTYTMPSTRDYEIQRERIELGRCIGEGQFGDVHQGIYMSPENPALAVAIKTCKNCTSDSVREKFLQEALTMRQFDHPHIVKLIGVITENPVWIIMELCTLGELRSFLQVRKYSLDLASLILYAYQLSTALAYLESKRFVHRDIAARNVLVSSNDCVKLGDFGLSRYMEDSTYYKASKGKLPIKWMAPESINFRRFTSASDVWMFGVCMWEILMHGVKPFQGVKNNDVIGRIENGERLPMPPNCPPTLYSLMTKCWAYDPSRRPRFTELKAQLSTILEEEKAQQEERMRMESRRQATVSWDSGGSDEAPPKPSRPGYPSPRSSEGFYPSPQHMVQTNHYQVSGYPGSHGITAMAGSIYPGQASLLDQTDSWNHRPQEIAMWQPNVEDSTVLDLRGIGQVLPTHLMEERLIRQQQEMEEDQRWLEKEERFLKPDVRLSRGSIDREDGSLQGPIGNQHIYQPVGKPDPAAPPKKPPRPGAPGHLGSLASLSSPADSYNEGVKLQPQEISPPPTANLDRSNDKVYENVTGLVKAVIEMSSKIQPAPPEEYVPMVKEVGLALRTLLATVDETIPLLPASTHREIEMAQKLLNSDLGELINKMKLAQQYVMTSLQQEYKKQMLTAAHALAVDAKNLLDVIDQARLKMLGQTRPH
Sequence of Streptavidin (Streptomyces avidinii) (P22629 whole entry, looked up): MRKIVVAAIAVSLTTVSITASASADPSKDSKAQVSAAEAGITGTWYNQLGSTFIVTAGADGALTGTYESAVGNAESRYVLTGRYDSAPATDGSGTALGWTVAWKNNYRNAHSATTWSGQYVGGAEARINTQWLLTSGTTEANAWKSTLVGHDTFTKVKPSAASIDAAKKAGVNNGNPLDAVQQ
Sequence of Fibroblast growth factor 2 (Homo sapiens) (P09038 whole entry, looked up): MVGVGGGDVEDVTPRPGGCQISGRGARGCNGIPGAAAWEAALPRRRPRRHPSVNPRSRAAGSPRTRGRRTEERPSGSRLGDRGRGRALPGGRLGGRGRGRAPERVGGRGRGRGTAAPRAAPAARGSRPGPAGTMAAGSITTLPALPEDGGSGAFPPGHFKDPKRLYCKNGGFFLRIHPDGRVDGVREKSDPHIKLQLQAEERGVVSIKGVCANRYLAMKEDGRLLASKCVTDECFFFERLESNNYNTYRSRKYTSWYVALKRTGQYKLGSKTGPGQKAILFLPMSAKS
Sequence of Follistatin (Homo sapiens) (P19883 whole entry, looked up): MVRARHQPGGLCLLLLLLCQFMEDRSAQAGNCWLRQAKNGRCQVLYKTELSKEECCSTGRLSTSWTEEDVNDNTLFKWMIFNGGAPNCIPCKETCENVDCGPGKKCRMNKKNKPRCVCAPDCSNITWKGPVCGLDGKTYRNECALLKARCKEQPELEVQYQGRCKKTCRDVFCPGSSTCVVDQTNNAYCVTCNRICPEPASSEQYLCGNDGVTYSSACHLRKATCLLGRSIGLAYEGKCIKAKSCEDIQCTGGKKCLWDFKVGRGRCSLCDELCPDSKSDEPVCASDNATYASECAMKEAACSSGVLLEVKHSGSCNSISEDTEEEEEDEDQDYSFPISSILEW
Sequence of Luciferin 4-monooxygenase (Photinus pyralis) (P08659 whole entry, looked up): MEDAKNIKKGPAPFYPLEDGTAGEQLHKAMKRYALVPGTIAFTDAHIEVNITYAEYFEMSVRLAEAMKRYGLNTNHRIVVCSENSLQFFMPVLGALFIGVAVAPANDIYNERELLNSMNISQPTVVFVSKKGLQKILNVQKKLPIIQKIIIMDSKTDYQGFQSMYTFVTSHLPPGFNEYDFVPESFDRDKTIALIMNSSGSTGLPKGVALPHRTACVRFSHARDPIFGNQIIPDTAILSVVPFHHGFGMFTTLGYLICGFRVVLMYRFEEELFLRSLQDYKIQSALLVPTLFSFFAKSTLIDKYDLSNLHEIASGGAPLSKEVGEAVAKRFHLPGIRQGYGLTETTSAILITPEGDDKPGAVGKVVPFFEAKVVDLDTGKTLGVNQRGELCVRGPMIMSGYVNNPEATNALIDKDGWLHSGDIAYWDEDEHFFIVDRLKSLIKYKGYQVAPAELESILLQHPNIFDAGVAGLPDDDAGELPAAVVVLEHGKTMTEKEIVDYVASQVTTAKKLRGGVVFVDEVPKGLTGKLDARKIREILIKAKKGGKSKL
Sequence of Torsin-1A (Homo sapiens) (O14656 whole entry, looked up): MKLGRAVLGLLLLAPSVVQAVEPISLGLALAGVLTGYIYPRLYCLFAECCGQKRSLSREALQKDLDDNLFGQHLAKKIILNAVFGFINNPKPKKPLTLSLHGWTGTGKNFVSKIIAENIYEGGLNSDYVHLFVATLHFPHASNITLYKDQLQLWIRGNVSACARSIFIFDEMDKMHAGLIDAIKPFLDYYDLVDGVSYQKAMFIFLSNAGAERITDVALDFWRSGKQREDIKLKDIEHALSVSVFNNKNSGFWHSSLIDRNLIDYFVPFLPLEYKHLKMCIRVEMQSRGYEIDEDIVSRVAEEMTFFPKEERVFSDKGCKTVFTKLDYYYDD

Structure (SMILES)	composite z-score [1]	composite z-score [2]	composite z-score [3]	composite z-score [4]	composite z-score [5]	composite z-score [6]	z-score [7]	composite z-score (Lefty1)	composite z-score [8]	z-score [9]	composite z-score [10]	z-score [11]	z-score [12]	z-score [13]	z-score [14]	composite z-score [15]	composite z-score [16]	composite z-score (Torsin-1A (Homo sapiens) [17])	composite z-score (Torsin-1A (Homo sapiens) [18])	composite z-score [19]
CCCCCCCCCCC(O)C1C=CC2C(=O)N(C)C(=O)C2N1NC(=O)OC(C)(C)C (stereo not given)	0.179	0.995	0.723	0.907	-0.406	-0.531	-1.2	-0.19	0.474	-1.33 (inactive)	-0.121	-3.15 (inactive)	0.918 (inactive)	0.632 (inactive)	0.584 (inactive)	0.548	0.0198	-0.436	0.0812	-0.813
CCCC[C@@H]1C[C@H]1[C@@H](NC(=O)Cc1ccccc1)c1ccc(-c2ccccc2)cc1	0.272	1.12	0.913	0.655	-0.173	-0.405	0.629	-0.0127	0.0864	0.624 (inactive)	-0.111	-1.31 (inactive)	1.65 (inactive)	0.39 (inactive)	1.19 (inactive)	0.698	-0.158	-0.369	0.21	-0.756
C=CCN1C(=O)[C@@]2(CCS(=O)(=O)c3ccccc3)N=C(c3ccc(OCCCO)cc3)O[C@H]2c2ccccc21	1.34	1.25	0.763	0.884	1.45	1.78	0.821	0.952	0.37	-1.48 (inactive)	0.889	-2.49 (inactive)	0.369 (inactive)	-0.0808 (inactive)	-1.28 (inactive)	0.636	0.198	1.16	0.426	2.07
CCCC[C@@H]1C[C@H]1[C@@H](NC(=O)c1ccccc1)c1ccc(C(F)(F)F)cc1	0.581	-0.551	-0.0796	-2.43	-1	-1.19	-0.0527	-0.549	-0.331	0.286 (inactive)	-0.547	0.085 (inactive)	0.401 (inactive)	-0.572 (inactive)	0.24 (inactive)	0.056	-0.143	-1.15	-0.349	-1.85
[N-]=[N+]=NCc1ccccc1[C@H]1OC(c2ccc(OCCCO)cc2)=N[C@@]1(CCS(=O)(=O)c1ccccc1)C(=O)NCC(O)CO (stereo not given in full)	2.5	1.26	1.33	1.01	1.36	0.877	-1.22	-0.385	0.983	-0.986 (inactive)	0.914	-0.119 (inactive)	-1.53 (inactive)	1.99 (inactive)	-0.75 (inactive)	1.2	0.257	0.662	1.41	-0.276
CCOC(=O)C[C@H]1[C@H](OC(=O)c2cc3ccccc3oc2=O)[C@@H](NC(=O)c2ccc(-c3ccccc3)cc2)c2cc(OCCCO)ccc2N1C(=O)c1ccccc1	0.942	1.2	0.309	0.711	1.34	0.92	-1.24	1.16	0.997	0.207 (inactive)	0.624	-2.84 (inactive)	1.02 (inactive)	5.66 (inactive)	-0.818 (inactive)	0.509	0.027	1.4	-0.0812	1.87
NC(=O)NCC#Cc1ccc2c(c1)[C@]1(C(=O)N2)[C@H](C(=O)O)[C@H]2C(=O)O[C@H](c3ccccc3)[C@H](c3ccccc3)N2[C@@H]1c1ccc(OCCO)cc1	0.894	0.643	0.116	0.57	1.18	0.239	-0.765	0.183	0.553	-2.23 (inactive)	0.0755	-0.175 (inactive)	-0.015 (inactive)	-0.195 (inactive)	-0.746 (inactive)	1.15	-0.102	-0.0721	0.588	0.135
NCCCCCCNC(=O)[C@@H]1C[C@@H]2C(=O)N[C@@H](CCCCN)C(=O)N2[C@@H]1c1cccc(OCCO)c1	1.24	1.12	1.21	-0.0787	0.877	0.485	0.81	1.4	0.641	0.507 (inactive)	0.57	0.0957 (inactive)	-0.537 (inactive)	-0.26 (inactive)	-0.119 (inactive)	0.125	0.094	-0.324	1.2	1.5
COCCOC(=O)N1C(=O)[C@@]2(c3cc(C#CC4=CCCCC4)ccc31)[C@H](c1ccc(OCCO)cc1)N1[C@H](c3ccccc3)[C@H](c3ccccc3)OC(=O)[C@H]1[C@@H]2C(=O)NC[C@H](O)c1ccccc1	0.392	1.16	0.499	0.295	1.48	1.82	-1.4	1.65	-0.127	-2.06 (inactive)	0.552	-2.18 (inactive)	0.698 (inactive)	0.354 (inactive)	-0.224 (inactive)	0.785	0.801	0.818	0.51	1.85
COCCOC(=O)N1C(=O)[C@@]2(c3ccccc31)[C@H](C(=O)N1CCN(c3ncccn3)CC1)[C@H]1C(=O)O[C@H](c3ccccc3)[C@H](c3ccccc3)N1[C@@H]2c1ccc(O)cc1	1.12	0.613	0.585	0.675	-0.147	0.173	-0.189	0.0567	0.875	-0.378 (inactive)	0.135	-2.65 (inactive)	0.0365 (inactive)	0.631 (inactive)	-0.484 (inactive)	0.284	-0.41	-0.396	-0.35	1.07
